Assay results from PubChem BioAssay (EPA / NIEHS).
The source made the active and inactive calls. The calls were made as follows: active = hit-call score of the fitted dose curve at least 0.9, where 1 is the maximum; inactive = score below 0.9.

Legend:
Conditions in all cases: mRNA level, 48 h; actives raise or lower the signal
[1] = read-out: Glutamate-cysteine ligase catalytic (GCLC), GCLC (gene 2729); experiment: LTEA_HepaRG_GCLC: Life Technologies and Expression Analysis (LTEA) Assay for Glutamate-cysteine ligase catalytic (GCLC) using HepaRG (AID 2283498)
Outline: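 Read-out is GCLC transcript level by Fluidigm-based TaqMan qRT-PCR, normalized to three housekeeping genes and fitted in both directions relative to 0.5% DMSO. Human HepaRG cells received chemicals for 48 h, up to 100 uM.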

[2] = read-out: growth arrest and DNA damage 45 (GADD45G), GADD45G (gene 10912); experiment: LTEA_HepaRG_GADD45G: Life Technologies and Expression Analysis (LTEA) Assay for growth arrest and DNA damage 45 (GADD45G) using HepaRG (AID 2283499)
Outline: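 Differentiated human HepaRG cells in serum-free induction medium were exposed for 48 h to 8 half-log concentrations up to 100 uM in 0.5% DMSO, in duplicate. GADD45G mRNA was measured by TaqMan qRT-PCR, normalised to ACTB, GAPDH and POLR2A, and fitted bidirectionally against DMSO.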

[3] = read-out: Glutamate-cysteine ligase regulatory (GCLM), GCLM (gene 2730); experiment: LTEA_HepaRG_GCLM: Life Technologies and Expression Analysis (LTEA) Assay for Glutamate-cysteine ligase regulatory (GCLM) using HepaRG (AID 2283500)
Outline: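 Human liver HepaRG cultures receive test chemicals for 48 hours at up to 100 uM in 0.5% DMSO. GCLM expression is measured by qRT-PCR and analysed for increases or decreases against vehicle.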

[4] = read-out: Glutathione S-transferase M3 (GSTM3), GSTM3 (gene 2947); experiment: LTEA_HepaRG_GSTM3: Life Technologies and Expression Analysis (LTEA) Assay for Glutathione S-transferase M3 (GSTM3) using HepaRG (AID 2283501)
Outline: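 Differentiated HepaRG cells in serum-free induction medium were exposed in duplicate for 48 h to 8 half-log concentrations up to 100 uM in 0.5% DMSO. GSTM3 mRNA was measured by TaqMan qRT-PCR, normalized to ACTB/GAPDH/POLR2A, and fitted bidirectionally versus DMSO.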

[5] = read-out: Heat shock 70 kDa protein 1 (HSPA1A), gene 3303; experiment: LTEA_HepaRG_HSPA1A: Life Technologies and Expression Analysis (LTEA) Assay for Heat shock 70 kDa protein 1 (HSPA1A) using HepaRG (AID 2283502)
Outline: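 HSPA1A induction in human HepaRG liver cells is measured after 48 h of chemical treatment (100 uM maximum, 0.5% DMSO vehicle). Expression comes from qRT-PCR normalized to endogenous controls.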

[6] = read-out: Hypoxia-inducible factor 1-alpha (Homo sapiens) (UniProt Q16665); experiment: LTEA_HepaRG_HIF1A: Life Technologies and Expression Analysis (LTEA) Assay for Hypoxia-inducible factor 1 (HIF1A) Trancription factor using HepaRG (AID 2283503);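 also: HIF1A transcript by TaqMan qRT-PCR normalized to ACTB GAPDH and POLR2A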
Outline: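 HepaRG, 48 h exposure, 8-pt half-log series from 100 uM, 0.5% DMSO vehicle, duplicates. Readout: HIF1A transcript by qRT-PCR (Fluidigm array), housekeeping-normalised. Bidirectional curve fit vs DMSO baseline.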

[7] = read-out: 3-Hydroxy-3-Methylglutaryl-CoA Synthase 2 (HMGCS2), HMGCS2 (gene 3158); experiment: LTEA_HepaRG_HMGCS2: Life Technologies and Expression Analysis (LTEA) Assay for 3-Hydroxy-3-Methylglutaryl-CoA Synthase 2 (HMGCS2) using HepaRG (AID 2283504)
Outline: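 Differentiated human HepaRG cells were exposed in duplicate for 48 h in serum-free induction medium to eight concentrations (top 100 uM, half-log steps, 0.5% DMSO). HMGCS2 mRNA was quantified by TaqMan qRT-PCR, normalised to ACTB, GAPDH and POLR2A, then fitted bidirectionally against DMSO.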

[8] = read-out: HGF (gene 3082); experiment: LTEA_HepaRG_HGF: Life Technologies and Expression Analysis (LTEA) Assay for Hepatocyte Growth Facto (HGF) using HepaRG (AID 2283505)
Outline: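 Differentiated human HepaRG cells in serum-free induction medium were exposed in duplicate for 48 h to eight concentrations (top 100 uM, half-log steps, 0.5% DMSO). HGF mRNA was quantified by qRT-PCR, normalized to ACTB, GAPDH and POLR2A.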

[9] = read-out: Intercellular Adhesion Molecule 1 (ICAM1), ICAM1 (gene 3383); experiment: LTEA_HepaRG_ICAM1: Life Technologies and Expression Analysis (LTEA) Assay for Intercellular Adhesion Molecule 1 (ICAM1) using HepaRG (AID 2283507)
Outline: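 Differentiated HepaRG cells in serum-free induction medium were exposed in duplicate for 48 h to eight half-log concentrations up to 100 uM in 0.5% DMSO. Transcript levels were measured by qRT-PCR normalized to ACTB, GAPDH and POLR2A; bidirectional fits relative to DMSO.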

[10] = read-out: Insulin-like growth factor-binding protein 1 (IGFBP1), IGFBP1 (gene 3484); experiment: LTEA_HepaRG_IGFBP1: Life Technologies and Expression Analysis (LTEA) Assay for Insulin-like growth factor-binding protein 1 (IGFBP1) using HepaRG (AID 2283508)
Outline: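 Differentiated human HepaRG cells in serum-free induction medium were exposed in duplicate for 48 h to eight concentrations, top 100 uM with half-log dilutions, in 0.5% DMSO. Transcript levels came from qRT-PCR normalised to ACTB, GAPDH and POLR2A, fitted bidirectionally against DMSO.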

[11] = read-out: Interleukin 6 (IL6), IL6 (gene 3569); experiment: LTEA_HepaRG_IL6: Life Technologies and Expression Analysis (LTEA) Assay for Interleukin 6 (IL6) using HepaRG (AID 2283509)
Outline: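 HepaRG, ~100,000 cells/well, 48 h pre-culture; serum-free induction medium; cmpd 8-pt half-log from 100 uM, 0.5% DMSO, duplicate, 48 h. Lysis in RLT, TaqMan qRT-PCR; gain or loss vs DMSO.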

[12] = read-out: Interleukin 6 Receptor (IL6R), IL6R (gene 3570); experiment: LTEA_HepaRG_IL6R: Life Technologies and Expression Analysis (LTEA) Assay for Interleukin 6 Receptor (IL6R) using HepaRG (AID 2283510);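 as to AC50: TaqMan qRT-PCR signal normalized to ACTB GAPDH and POLR2A housekeeping genes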
Outline: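 Concentration-response in human liver HepaRG cells: eight concentrations from 100 uM downward by half-logs, 48 h exposure, 0.5% DMSO vehicle. IL6R mRNA change measured by qRT-PCR and fitted in both directions relative to vehicle.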

[13] = read-out: Potassium channel subfamily K member 1 (KCNK1), KCNK1 (gene 3775); experiment: LTEA_HepaRG_KCNK1: Life Technologies and Expression Analysis (LTEA) Assay for Potassium channel subfamily K member 1 (KCNK1) using HepaRG (AID 2283511)
Outline: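 Gain or loss of KCNK1 mRNA is the read-out, quantified by qRT-PCR against three housekeeping genes after 48 h chemical treatment of human HepaRG liver cells. Concentrations ran from 100 uM downward in half-log steps, vehicle 0.5% DMSO.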

[14] = read-out: Keratin 19 (KRT19), KRT19 (gene 3880); experiment: LTEA_HepaRG_KRT19: Life Technologies and Expression Analysis (LTEA) Assay for Keratin 19 (KRT19) using HepaRG (AID 2283512)
Outline: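 Differentiated human HepaRG cells, plated 48 h, were exposed in duplicate for 48 h in serum-free induction medium to eight half-log concentrations up to 100 uM in 0.5% DMSO. KRT19 mRNA was quantified by qRT-PCR, normalized to ACTB, GAPDH and POLR2A, and fitted bidirectionally versus DMSO.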

[15] = read-out: JUN Transcription Factor, JUN (gene 3725); experiment: LTEA_HepaRG_JUN: Life Technologies and Expression Analysis (LTEA) Assay for JUN Transcription Factor using HepaRG (AID 2283513)
Outline: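 Human HepaRG liver cells receive test chemicals in 0.5% DMSO for 48 h across an eight-point range topping at 100 uM. Expression changes in JUN are scored in both directions against the DMSO vehicle.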

[16] = read-out: Lipase C (LIPC), LIPC (gene 3990); experiment: LTEA_HepaRG_LIPC: Life Technologies and Expression Analysis (LTEA) Assay for Lipase C (LIPC) using HepaRG (AID 2283514)
Outline: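 Read-out is LIPC transcript level by TaqMan qRT-PCR, normalized to three housekeeping genes, after 48 h chemical treatment of human HepaRG liver cells. Curves span eight concentrations topping at 100 uM; activity in either direction scored relative to 0.5% DMSO.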

[17] = read-out: Lipoprotein lipase (LPL), LPL (gene 4023); experiment: LTEA_HepaRG_LPL: Life Technologies and Expression Analysis (LTEA) Assay for Lipoprotein lipase (LPL) using HepaRG (AID 2283515)
Outline: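 Read-out is LPL transcript level by qRT-PCR, normalized to three housekeeping genes and fitted bidirectionally against the DMSO control. Human HepaRG cells received chemicals for 48 h at up to 100 uM.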

[18] = read-out: MicroRNA 122 (MIR122), gene 406906; experiment: LTEA_HepaRG_MIR122: Life Technologies and Expression Analysis (LTEA) Assay for MicroRNA 122 (MIR122) using HepaRG (AID 2283516); also: the transcript read is the microRNA miR-122
Outline: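 HepaRG, 48 h exposure, 8-pt half-log from 100 uM, 0.5% DMSO; TaqMan qRT-PCR; bidirectional fit vs DMSO.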

[19] = read-out: matrix metalloproteinase-10 (MMP10), MMP10 (gene 4319); experiment: LTEA_HepaRG_MMP10: Life Technologies and Expression Analysis (LTEA) Assay for matrix metalloproteinase-10 (MMP10) using HepaRG (AID 2283517)
Outline: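 Gain or loss of MMP10 mRNA is fitted relative to the 0.5% DMSO vehicle. The human hepatic line HepaRG receives a 48-hour serum-free exposure, in duplicate, with a maximum concentration of 100 uM.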

[20] = read-out: Insulin Like Growth Factor 1 (IGF1), IGF1 (gene 3479); experiment: LTEA_HepaRG_IGF1: Life Technologies and Expression Analysis (LTEA) Assay for Insulin Like Growth Factor 1 (IGF1) using HepaRG (AID 2283506)
Outline: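 Using human HepaRG liver cells, IGF1 transcript induction or suppression is measured 48 h after dosing across eight concentrations capped at 100 uM. Values derive from bidirectional concentration-response fitting with DMSO as baseline.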

Measured: AC50

Chain of Hypoxia-inducible factor 1-alpha (Homo sapiens) (Q16665 whole entry, looked up): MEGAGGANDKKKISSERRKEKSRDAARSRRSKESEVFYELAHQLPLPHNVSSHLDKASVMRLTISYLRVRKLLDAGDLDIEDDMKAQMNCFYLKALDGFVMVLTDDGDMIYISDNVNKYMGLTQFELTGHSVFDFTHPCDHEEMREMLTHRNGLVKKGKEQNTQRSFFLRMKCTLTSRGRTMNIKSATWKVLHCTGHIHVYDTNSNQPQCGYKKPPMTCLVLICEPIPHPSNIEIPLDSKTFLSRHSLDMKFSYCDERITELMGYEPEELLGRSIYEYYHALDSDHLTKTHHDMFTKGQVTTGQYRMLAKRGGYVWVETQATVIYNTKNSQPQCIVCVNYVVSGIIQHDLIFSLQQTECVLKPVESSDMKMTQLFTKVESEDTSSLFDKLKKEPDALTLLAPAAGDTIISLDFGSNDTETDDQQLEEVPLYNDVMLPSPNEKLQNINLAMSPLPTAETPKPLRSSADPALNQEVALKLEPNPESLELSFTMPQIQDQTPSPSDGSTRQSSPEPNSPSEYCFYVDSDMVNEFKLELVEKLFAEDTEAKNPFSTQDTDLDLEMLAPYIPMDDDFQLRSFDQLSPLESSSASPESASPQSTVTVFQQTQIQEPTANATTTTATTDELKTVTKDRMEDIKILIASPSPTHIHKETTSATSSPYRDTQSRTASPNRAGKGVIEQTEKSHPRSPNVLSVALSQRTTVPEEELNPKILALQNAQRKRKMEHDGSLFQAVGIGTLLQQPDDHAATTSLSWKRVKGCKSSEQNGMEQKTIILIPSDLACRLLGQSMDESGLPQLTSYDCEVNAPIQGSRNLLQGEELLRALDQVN

COCC(C)OCC(C)O (centres undefined)
not listed: [20]
inactive: all other assays above

Oc1cc2ccccc2c2ccccc12
active: [14] 27.1 µM | [17] 50 µM
inactive: all other assays above

COCC(C)O (centres undefined)
not listed: [20]
inactive: all other assays above

CC(C)(C)c1ccc(O)c(C(C)(C)C)c1
active: [13] 0.0804 µM
inactive: all other assays above

c1ccc2cc3c(ccc4ccccc43)cc2c1
active: [2] 15.5 µM | [3] 38.8 µM | [7] 19.7 µM | [20] 20.1 µM | [10] 8.36 µM | [12] 9.75 µM | [14] 5.58 µM | [16] 12.7 µM | [17] 7.72 µM | [18] 15 µM
inactive: [1] | [4] | [5] | [8] | [11] | [13] | [15] | [19]

CC#C[C@]1(O)CC[C@H]2[C@@H]3CCC4=CC(=O)CCC4=C3[C@@H](c3ccc(N(C)C)cc3)C[C@@]21C
active: [1] 28.4 µM | [2] 40.8 µM | [3] 31.6 µM | [6] 85.5 µM | [7] 75.9 µM | [8] 85.2 µM | [10] 23.6 µM | [11] 37.4 µM | [12] 12.9 µM | [13] 69 µM | [15] 33.7 µM | [16] 67.2 µM | [17] 76.2 µM | [18] 50 µM | [19] 33.5 µM
inactive: [4] | [5] | [14]
